Experimental findings from ChEMBL document CHEMBL1961873, “Compounds: GSK PKIS; Assays: Nanosyn kinase panel” (2012) are described below.

In assay [1] the target is Ribosomal protein S6 kinase alpha-6 (Homo sapiens) (UniProt Q9UK32). As to conditions: at 1 µM.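 Also: each value is a mean inhibition of RSK4 from a GSK PKIS panel screen.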
Assay [2] addresses T1, Serine/threonine-protein kinase Sgk1 (Homo sapiens) (UniProt O00141).
T1 sequence (whole entry): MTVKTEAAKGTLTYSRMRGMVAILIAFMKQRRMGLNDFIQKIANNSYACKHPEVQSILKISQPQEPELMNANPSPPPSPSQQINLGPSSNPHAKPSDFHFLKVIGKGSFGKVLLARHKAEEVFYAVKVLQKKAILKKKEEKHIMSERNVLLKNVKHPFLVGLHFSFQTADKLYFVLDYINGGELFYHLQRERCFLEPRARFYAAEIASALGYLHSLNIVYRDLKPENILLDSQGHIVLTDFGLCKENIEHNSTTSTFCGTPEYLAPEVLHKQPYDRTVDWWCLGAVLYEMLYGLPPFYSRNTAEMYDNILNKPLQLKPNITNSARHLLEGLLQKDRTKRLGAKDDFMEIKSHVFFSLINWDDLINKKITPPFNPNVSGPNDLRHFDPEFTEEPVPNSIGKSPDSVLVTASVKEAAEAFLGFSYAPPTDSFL
As to conditions: at 0.1 µM.

Assay [3] concerns the target T1, Serine/threonine-protein kinase Sgk1 (Homo sapiens). As to conditions: at 1 µM.
For assay [4], the target named is T2, Serine/threonine-protein kinase Sgk2 (Homo sapiens) (UniProt Q9HBY8).
T2 sequence (whole entry): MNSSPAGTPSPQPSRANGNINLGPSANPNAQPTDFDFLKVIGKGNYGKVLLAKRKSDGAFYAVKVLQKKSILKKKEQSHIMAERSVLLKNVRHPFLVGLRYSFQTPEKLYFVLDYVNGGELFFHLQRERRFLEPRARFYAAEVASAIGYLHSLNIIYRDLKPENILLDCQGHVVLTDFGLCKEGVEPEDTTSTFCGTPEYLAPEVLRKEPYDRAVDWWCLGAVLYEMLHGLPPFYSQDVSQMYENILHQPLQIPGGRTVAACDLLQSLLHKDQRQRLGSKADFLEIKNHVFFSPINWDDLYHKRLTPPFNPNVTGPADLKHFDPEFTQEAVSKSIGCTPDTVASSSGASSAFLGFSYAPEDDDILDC
As to conditions: at 0.1 µM.

Assay [5] concerns the target T2, Serine/threonine-protein kinase Sgk2 (Homo sapiens). As to conditions: at 1 µM.
Assay [6] addresses T3, Serine/threonine-protein kinase Sgk3 (Homo sapiens) (UniProt Q96BR1).
T3 sequence (whole entry): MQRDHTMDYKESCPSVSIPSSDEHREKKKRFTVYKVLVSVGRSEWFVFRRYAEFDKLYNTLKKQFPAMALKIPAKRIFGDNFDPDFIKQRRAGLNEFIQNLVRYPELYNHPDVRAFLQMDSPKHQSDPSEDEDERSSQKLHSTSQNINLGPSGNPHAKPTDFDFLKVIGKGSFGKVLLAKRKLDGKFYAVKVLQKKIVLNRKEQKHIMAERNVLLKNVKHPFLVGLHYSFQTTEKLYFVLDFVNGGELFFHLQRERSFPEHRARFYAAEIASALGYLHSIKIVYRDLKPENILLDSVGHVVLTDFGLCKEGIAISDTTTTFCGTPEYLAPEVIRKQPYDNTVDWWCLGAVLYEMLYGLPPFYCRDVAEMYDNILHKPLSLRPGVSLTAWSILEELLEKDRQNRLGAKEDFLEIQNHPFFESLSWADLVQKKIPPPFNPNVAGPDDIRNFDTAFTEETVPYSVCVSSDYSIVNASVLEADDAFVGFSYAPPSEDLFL
Particulars: at 0.1 µM.

Assay [7] has as its target T3, Serine/threonine-protein kinase Sgk3 (Homo sapiens). Particulars: at 1 µM.
Assay [8] concerns the target 5'-AMP-activated protein kinase catalytic subunit alpha-1 (Homo sapiens) (UniProt Q13131). As to conditions: at 0.1 µM.
Assay [9] has the same target. As to conditions: at 1 µM.
For assay [10], the target named is 5'-AMP-activated protein kinase catalytic subunit alpha-2 (Homo sapiens) (UniProt P54646). As to conditions: at 0.1 µM.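 Also: mean inhibition measured on the AMPK complex of alpha2, beta1 and gamma1 subunits.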

Molecules are shown by their SMILES. Values joined by “and” are separate entries in the source; they are usually repeats but may differ in a detail not shown here. Identical values can stand only once.

Sequence of Ribosomal protein S6 kinase alpha-6 (Homo sapiens) (Q9UK32 whole entry): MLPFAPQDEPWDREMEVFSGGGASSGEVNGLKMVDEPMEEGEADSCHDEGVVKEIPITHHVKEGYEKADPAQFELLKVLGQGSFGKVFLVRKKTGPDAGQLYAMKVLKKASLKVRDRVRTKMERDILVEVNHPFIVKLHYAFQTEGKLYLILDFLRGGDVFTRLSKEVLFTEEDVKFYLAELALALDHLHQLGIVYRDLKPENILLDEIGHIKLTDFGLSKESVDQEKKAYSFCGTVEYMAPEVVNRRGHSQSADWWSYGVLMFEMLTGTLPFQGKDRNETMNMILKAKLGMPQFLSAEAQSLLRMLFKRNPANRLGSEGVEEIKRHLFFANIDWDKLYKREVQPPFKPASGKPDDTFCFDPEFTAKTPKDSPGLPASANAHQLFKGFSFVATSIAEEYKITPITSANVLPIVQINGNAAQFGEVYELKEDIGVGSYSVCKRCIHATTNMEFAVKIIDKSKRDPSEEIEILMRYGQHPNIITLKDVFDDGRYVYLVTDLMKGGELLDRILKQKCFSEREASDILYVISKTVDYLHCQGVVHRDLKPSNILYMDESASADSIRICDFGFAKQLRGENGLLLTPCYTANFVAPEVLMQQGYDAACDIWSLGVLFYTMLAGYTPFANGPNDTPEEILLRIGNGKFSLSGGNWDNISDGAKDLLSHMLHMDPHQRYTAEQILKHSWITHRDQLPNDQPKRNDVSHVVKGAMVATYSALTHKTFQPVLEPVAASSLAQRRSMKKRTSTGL
Sequence of 5'-AMP-activated protein kinase catalytic subunit alpha-2 (Homo sapiens) (P54646 whole entry, looked up): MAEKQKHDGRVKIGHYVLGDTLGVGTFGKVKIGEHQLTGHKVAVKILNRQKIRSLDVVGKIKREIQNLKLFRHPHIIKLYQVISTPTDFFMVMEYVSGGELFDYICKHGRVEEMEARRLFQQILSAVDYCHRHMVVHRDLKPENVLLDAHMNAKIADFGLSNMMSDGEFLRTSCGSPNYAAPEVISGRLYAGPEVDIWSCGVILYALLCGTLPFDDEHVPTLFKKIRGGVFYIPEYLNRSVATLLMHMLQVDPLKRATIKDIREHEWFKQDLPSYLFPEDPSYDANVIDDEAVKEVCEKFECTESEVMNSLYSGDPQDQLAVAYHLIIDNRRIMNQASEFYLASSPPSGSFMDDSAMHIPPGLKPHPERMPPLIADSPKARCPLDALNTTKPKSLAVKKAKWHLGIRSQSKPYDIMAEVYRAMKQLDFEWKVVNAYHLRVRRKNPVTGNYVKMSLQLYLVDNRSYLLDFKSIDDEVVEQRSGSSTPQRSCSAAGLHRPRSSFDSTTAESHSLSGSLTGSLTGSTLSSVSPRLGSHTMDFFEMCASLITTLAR
Sequence of 5'-AMP-activated protein kinase catalytic subunit alpha-1 (Homo sapiens) (Q13131 whole entry, looked up): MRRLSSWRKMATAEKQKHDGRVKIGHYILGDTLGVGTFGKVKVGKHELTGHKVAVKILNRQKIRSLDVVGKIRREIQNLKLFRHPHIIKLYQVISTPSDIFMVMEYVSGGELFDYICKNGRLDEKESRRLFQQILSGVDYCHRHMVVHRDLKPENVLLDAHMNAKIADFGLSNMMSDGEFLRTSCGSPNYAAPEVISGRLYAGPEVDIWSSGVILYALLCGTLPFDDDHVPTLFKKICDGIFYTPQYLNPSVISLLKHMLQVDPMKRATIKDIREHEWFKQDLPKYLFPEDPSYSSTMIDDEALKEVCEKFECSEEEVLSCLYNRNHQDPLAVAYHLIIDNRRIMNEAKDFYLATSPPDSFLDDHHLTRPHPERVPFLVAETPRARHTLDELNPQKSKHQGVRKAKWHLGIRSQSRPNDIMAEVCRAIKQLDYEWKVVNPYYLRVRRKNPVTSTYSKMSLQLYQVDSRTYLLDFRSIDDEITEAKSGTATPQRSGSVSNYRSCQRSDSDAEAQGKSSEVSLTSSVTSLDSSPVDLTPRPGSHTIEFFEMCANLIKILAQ

`Nc1nccc(-c2c(-c3ccc(F)cc3)ncn2C2CCNCC2)n1`: the inhibition in assay [1] is 4.21% and 1.38%; in assay [2], 0.06% and 1.23%; in assay [3] it was 2.06% and 1.69%; in assay [4] it was -3% and 1.37%; in [5] it was 0.49% and 1.29%; in assay [6], -1.13% and 1.78%. For the same compound, the inhibition in assay [7] is -2.95% and -0.32%; in [8] it was -1.82% and 0.38%; in assay [9], 0.26% and 0.1%; in [10], -1.29% and 1.97%.

Turning to `c1ccc(-c2n[nH]cc2-c2ccnc(-c3ccc(OCCn4ccnc4)cc3)c2)nc1`, the inhibition in assay [1] worked out at 1.74%; in assay [2], 0.97%; in assay [3] it was 2.43%; in [4], 0.56%; in assay [5] it was 0.22%; in [6], 0.55%. Further, the inhibition in assay [7] worked out at 2.01%; in assay [8] it was 0.79%; in [9], 3.29%; in assay [10], 2.92%.

Take `CCOc1ccc2c(-c3ccnc(Nc4cc(OC)cc(C(F)(F)F)c4)n3)cnn2n1`: the inhibition in [1] is 0.36%; in assay [2], -0.01%; in assay [3], 1.56%; in assay [4] it was 0.96%; in assay [5], 3.1%; in assay [6], 1.37%. Also, the inhibition is -0.48% in assay [7], 0.25% in assay [8], 1.28% in assay [9] and 1.34% in assay [10].

As for `CC1=C(C(=O)Nc2ccc3[nH]nc(C)c3c2)C(c2ccc(C(F)(F)F)cc2)CC(=O)N1` (stereo not given), the inhibition in [1] stood at 18.9%; in assay [2], 2.07%; in [3], 7.21%; in assay [4], 0.38%; in [5] it was 5.99%; in [6] it was 1.33%. In addition, the inhibition in assay [7] is 6.15%; in [8] it was 4.08%; in assay [9], 24.4%; in assay [10], -0.12%.

Regarding `O=C1Nc2ccccc2/C1=C1\CCc2cc(O)ccc21`, the inhibition in assay [1] was 37.6%; in assay [2] it was 6.47%; in [3], 19.2%; in [4], 2.24%; in assay [5] it was 10.2%; in assay [6], 2.61%. Also, the inhibition in assay [7] came to 5.81%; in [8], 5.27%; in assay [9], 13.4%; in assay [10] it was 5.22%.

With `FC(F)(F)CNc1nccc(-c2cnn3ncccc23)n1`, the inhibition in assay [1] was 0.2%; in assay [2] it was 1.25%; in [3], 1.46%; in assay [4], 0%; in assay [5], 0.87%; in assay [6] it was 2.93%. The inhibition in assay [7] worked out at 4.28%; in assay [8], 1.91%; in [9] it was 2.67%; in [10] it was 0.68%.

As to `NC(=O)c1ccc2c(-c3ccnc(NCCCO)n3)c(-c3ccc(F)cc3)nn2c1`, the inhibition in assay [1] was 2.84%; in assay [2], 2.62%; in [3], 2.32%; in assay [4], 4.31%; in assay [5], 1.91%; in [6], 2.16%. The inhibition in assay [7] came out at 1.28%; in assay [8] it was 2.28%; in assay [9] it was 7.4%; in assay [10], 3.45%.

Turning to `Cc1cc(O)cc(C)c1/C=C/c1cncc(C(=O)OC(C)(C)C)c1`, the inhibition in [1] worked out at 1.11%; in assay [2], 1.6%; in assay [3] it was 2.22%; in assay [4], 3.61%; in [5] it was 4.38%; in [6], 3.8%. Further, the inhibition in assay [7] was 0.63%; in assay [8], 2.74%; in assay [9], 3.91%; in assay [10] it was 2.92%.

With `CCS(=O)(=O)c1ccc(OC)c(Nc2ncc(-c3cccc(F)c3)o2)c1`, the inhibition was found to be 6.33% in [1]; 2.66% in assay [2]; 4% in [3]; 0.06% in [4]; 1.18% in assay [5]; 3.85% in assay [6]. Also, the inhibition in assay [7] came out at 3.03%; in assay [8], 2.82%; in [9], 5.78%; in [10] it was 7.22%.

With `COc1cccc(Nc2nccc(-c3cnn4ncccc34)n2)c1`, the inhibition in assay [1] is 4.34%; in assay [2], 1.84%; in assay [3], 9.81%; in assay [4], 7.46%; in assay [5], 6.98%; in assay [6], -0.45%. In addition, the inhibition in [7] is 2.03%; in [8] it was 2.19%; in [9], 10.9%; in assay [10], -3.44%.

Turning to `Cc1c2ccc(N(C)c3ccnc(Nc4cccc(S(N)(=O)=O)c4)n3)cc2nn1C`, the inhibition was 4.77% in assay [1]; 3.85% in [2]; 4.14% in [3]; 2.67% in assay [4]; 3.7% in assay [5]; 4.44% in assay [6]. Also, the inhibition is 8.06% in [7], 3.77% in assay [8], 4.2% in assay [9] and 3.67% in assay [10].

For the compound `CCN1CCC(C(=O)Nc2n[nH]c3nnc(-c4cccc(F)c4F)cc23)CC1`, the inhibition in assay [1] was 0.55%; in [2], 0.58%; in assay [3], 1.25%; in assay [4], 2.32%; in [5], 0.65%; in [6], -1.34%. The inhibition in [7] worked out at 1.23%; in assay [8], 0.5%; in assay [9], 2.46%; in assay [10] it was 1.01%.

Turning to `COc1ccccc1-c1cc(/C=C2\C(=O)Nc3ncc(Br)cc32)cc(Br)c1O`, the inhibition came to 2.05% in [1]; 4.47% in [2]; 5.53% in assay [3]; 3.23% in assay [4]; 2.58% in [5]; 4.46% in assay [6]. In addition, the inhibition was 0.16% in assay [7], 4.85% in assay [8], 9.85% in assay [9] and 5.58% in assay [10].

Turning to `OCCCNc1nccc(-c2c(-c3ccc(F)cc3)nn3cc(C(F)(F)F)ccc23)n1`, the inhibition in assay [1] was 2.38%; in assay [2], 2.5%; in [3] it was 1.43%; in assay [4], 1.44%; in assay [5], 5.76%; in assay [6] it was 1.97%. In addition, the inhibition was 2.06% in [7], 2.58% in assay [8], 1.3% in assay [9] and -0.71% in assay [10].

Take `Fc1cccc(COc2ccc(Nc3ncncc3C#Cc3ccccc3)cc2Cl)c1`: the inhibition in assay [1] stood at 1.91%; in assay [2] it was 3.17%; in assay [3], 7.69%; in assay [4], 5.33%; in assay [5], 8.63%; in assay [6], 5.19%. The inhibition in assay [7] came out at 7.34%; in assay [8], 3.44%; in assay [9], 7.14%; in assay [10] it was 1.38%.

On to `CN1CCN(Cc2ccc(-c3cc4ncnc(Nc5ccc(OCc6cccc(F)c6)c(Cl)c5)c4s3)o2)CC1`, for which the inhibition in [1] is 2.87% and 4.99%; in [2], 2.87% and 4.63%; in assay [3], 3.57% and 7.64%; in assay [4], 1.23% and 4.49%; in assay [5], 1.46% and 3.55%; in [6], 1.48% and 4.43%. For the same compound, the inhibition in assay [7] is 2.48% and 5.69%; in [8], 2.4% and 5.32%; in assay [9] it was 3% and 5.69%; in [10], 3.72% and 4.13%.
